Test [1] is described as follows: qHTS assay to identify small molecule antagonists of the thyroid receptor (TR) signaling pathway (AID 743065). Also: nearly all actives have a fitted effect of over 55% in size. Also: potency is read from the fitted curve at half-maximal effect. In a few lines:
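Antagonism measured as loss of luciferase signal in GH3 cells stably carrying a TRE-luciferase reporter, co-treated with compound and T3 (1 nM final) for 23.5 h at 37 C. Viability was read in the same well by CellTiter-Fluor.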

The test system of test [2] is thyroid hormone receptor (rat, GH3 cells). Briefly: qHTS assay to identify small molecule agonists of the thyroid receptor (TR) signaling pathway (AID 743066; calls by dose curve).
Test [3] in a line: qHTS assay to identify small molecule antagonists of the estrogen receptor alpha (ER-alpha) signaling pathway - cell viability counter screen (AID 743074; calls by dose curve;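 also: HEK293 cells carrying ER-alpha-UAS-bla reporter stimulated with 17beta-estradiol; nearly all actives have a fitted effect of over 45% in size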; also: potency is read from the fitted curve at half-maximal effect).
The target in test [4] is Estrogen receptor (Homo sapiens) (UniProt P03372). Briefly: qHTS assay to identify small molecule agonists of the estrogen receptor alpha (ER-alpha) signaling pathway (AID 743075; calls by dose curve;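 also: HEK293 GripTite cells with ER-alpha and UAS-driven beta-lactamase reporter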).
Estrogen receptor (Homo sapiens), sequence (P03372 whole entry, looked up): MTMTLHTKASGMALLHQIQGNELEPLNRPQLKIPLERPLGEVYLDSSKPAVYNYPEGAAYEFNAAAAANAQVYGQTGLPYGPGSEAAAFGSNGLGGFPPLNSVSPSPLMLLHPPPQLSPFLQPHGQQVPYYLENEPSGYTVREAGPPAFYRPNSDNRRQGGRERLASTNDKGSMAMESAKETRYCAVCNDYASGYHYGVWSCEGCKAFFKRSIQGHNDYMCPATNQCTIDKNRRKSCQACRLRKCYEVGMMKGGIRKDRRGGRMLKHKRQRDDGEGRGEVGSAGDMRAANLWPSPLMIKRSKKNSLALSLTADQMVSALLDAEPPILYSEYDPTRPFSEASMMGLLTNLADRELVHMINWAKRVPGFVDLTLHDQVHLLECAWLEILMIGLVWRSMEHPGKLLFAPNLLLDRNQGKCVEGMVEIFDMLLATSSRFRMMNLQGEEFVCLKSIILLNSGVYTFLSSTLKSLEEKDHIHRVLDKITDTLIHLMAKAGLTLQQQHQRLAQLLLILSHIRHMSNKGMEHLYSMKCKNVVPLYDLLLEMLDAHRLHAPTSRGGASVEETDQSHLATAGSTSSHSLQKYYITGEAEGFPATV
Test [5] can be described thus: qHTS assay to identify small molecule antagonists of the estrogen receptor alpha (ER-alpha) signaling pathway using the BG1 cell line - cell viability counter screen (AID 743081).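 Also: compound given together with 17beta-estradiol as the ER stimulus; nearly all actives have a fitted effect of over 45% in size.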 Also: potency is read from the fitted curve at half-maximal effect. Background: In qHTS, concentration-response curves come from the screen itself.
In test [6] the target is Aromatase (Homo sapiens) (UniProt P11511). Kind of test: qHTS assay to identify aromatase inhibitors (AID 743083). Also: nearly all actives have a fitted effect of over 55% in size. Also: potency is read from the fitted curve at half-maximal effect.
Aromatase (Homo sapiens), sequence (P11511 whole entry, looked up): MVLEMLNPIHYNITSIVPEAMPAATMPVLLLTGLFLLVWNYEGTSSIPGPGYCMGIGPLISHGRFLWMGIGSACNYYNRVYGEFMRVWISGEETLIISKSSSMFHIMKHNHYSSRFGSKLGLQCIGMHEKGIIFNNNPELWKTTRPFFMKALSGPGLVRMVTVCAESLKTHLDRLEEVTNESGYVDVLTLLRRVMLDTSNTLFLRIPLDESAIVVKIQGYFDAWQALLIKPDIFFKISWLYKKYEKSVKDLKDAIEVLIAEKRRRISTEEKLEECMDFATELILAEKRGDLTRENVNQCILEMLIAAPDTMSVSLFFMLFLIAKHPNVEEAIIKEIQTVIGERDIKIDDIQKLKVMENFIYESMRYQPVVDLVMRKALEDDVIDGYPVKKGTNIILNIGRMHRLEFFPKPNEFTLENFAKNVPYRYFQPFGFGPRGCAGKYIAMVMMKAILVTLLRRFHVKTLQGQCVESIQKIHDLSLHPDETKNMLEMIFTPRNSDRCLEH
A short description of test [7]: qHTS assay to identify aromatase inhibitors - cell viability counter screen (AID 743084).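 Also: cells stimulated with testosterone during compound exposure; nearly all actives have a fitted effect of over 55% in size.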 Also: potency is read from the fitted curve at half-maximal effect.
Test [8] concerns the target Estrogen receptor (Homo sapiens) (UniProt P03372). Briefly: qHTS assay to identify small molecule antagonists of the estrogen receptor alpha (ER-alpha) signaling pathway (AID 743069; active = well fitted curve in the direction sought with a large enough effect in the signal ratio in the repeat runs, not every such curve was filed as active; inconclusive = weak or mixed curves, or effect the other way; inactive = no such curve, though single readings can be large or run the other way; the % refers to the signal ratio; also: potency is read from the fitted curve at half-maximal effect). The essentials: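 Antagonist mode: compounds in DMSO were co-added with 17beta-estradiol to ER-alpha-bla HEK293 cells (2% charcoal-stripped serum) and left 18 h at 37C. Reporter inhibition was measured as FRET fluorescence after 2 h LiveBLAzer substrate at room temperature.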

The target is the same in test [9]. Kind of test: qHTS assay to identify small molecule agonists of the estrogen receptor alpha (ER-alpha) signaling pathway using the BG1 cell line (AID 743079). Also: nearly all actives have a fitted effect of over 20% in size. As to conditions: BG1Luc4E2 cells, ERE-luciferase agonist, 22 h; activation: at 70.3 µM (top of the series).
A short description of test [10]: qHTS assay to identify small molecule antagonists of the estrogen receptor alpha (ER-alpha) signaling pathway using the BG1 cell line (AID 743080; calls by dose curve;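 also: BG1 cells stimulated with 17beta-estradiol alongside compound; nearly all actives have a fitted effect of over 25% in size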). In a few lines: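 BG1-Luc-4E2 cells (endogenous full-length ER-alpha, stable 4×ERE-luciferase) were starved 5 days in phenol-red-free medium with 10% charcoal-stripped FBS, plated 24 h, then given compound plus 17beta-estradiol for 21.5 h at 37 C; ONE-Glo luminescence read after 30 min.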

The source made the active and inactive calls. Unless noted, calls follow the shape of the dose curve; as a rule, active = well fitted curve in the direction sought with a large enough effect in the repeat runs; inconclusive = weak or mixed curves; inactive = no such curve, though single readings can be large; an effect the other way counts as inactive or inconclusive.

Regarding `CC(C)=CCC1C(=O)N(c2ccccc2)N(c2ccccc2)C1=O`, the Potency in [1] was 21.1 µM (active). In addition, the molecule was called inactive in test [2]. The Potency entry in test [3], in test [4], in [5], in [6] and in test [7] was “inactive” in each case.
For `CCC1(CO)COCOC1`, the Potency entry in [1], in test [8], in test [4], in [9], in test [10] and in [5] was “inactive” in each case. The Potency result in test [6] and in test [7] was “inactive” in each case. Besides, the call in test [2] was inactive.
As to `C[C@]1(Cn2ccnn2)[C@H](C(=O)O)N2C(=O)C[C@H]2S1(=O)=O`, the Potency entry in test [1], in test [3], in test [9], in test [10], in [6] and in test [7] was “inactive” in each case. Besides, the outcome in test [2] was inactive. Further, in [8], the Potency is 2.39 µM [inconclusive] (active).
Turning to `CCOC(=O)[C@H](CCc1ccccc1)N[C@@H](C)C(=O)N(CC(=O)O)C1Cc2ccccc2C1`, the Potency result in test [1], in test [8], in test [4], in [9], in test [10] and in test [5] was “inactive” in each case. Moreover, the Potency result in [6] and in test [7] was “inactive” each time. In addition, the molecule was classed as inactive in [2].
Take `CC(C)(c1ccccc1)c1ccccc1`: the Potency entry in [1], in [3], in [5] and in test [6] was “inactive” in each case. In test [2], the molecule was classed as inactive.
As for `O=C=Nc1ccc(Cl)c(Cl)c1`, the Potency result in test [1], in test [3], in test [4], in test [9], in test [10] and in test [5] was “inactive” each time. In addition, the Potency entry in test [6] and in [7] was “inactive” each time. Besides, in test [2], the molecule was called inactive.
On to `CCCCCCCCCCC(=O)O`, for which the Potency result in test [1], in test [3], in [4], in test [9], in test [10] and in test [5] was “inactive” each time. Besides, the Potency result in test [6] and in [7] was “inactive” in each case. Moreover, in test [2], the call was inactive.
Take `O=c1cc(-c2ccccc2)oc2cc(O)cc(O)c12`: the Potency in test [1] was 54.5 µM (active). Also, the molecule was called inactive in test [2]. The Potency entry in [3] and in test [5] was “inactive” throughout.
With `CC1=Nc2ccc3ccccc3c2C1(C)C`, the Potency result in test [1], in [3], in test [4], in [10], in test [5] and in test [6] was “inactive” throughout. Moreover, the Potency result in [7] is “inactive”. Besides, the molecule was called inactive in test [2].
Consider `NNC(=O)CP(=O)(c1ccccc1)c1ccccc1`, for which the Potency entry in test [1], in test [3] and in test [5] was “inactive” throughout. Also, the molecule was classed as inactive in test [2].
Consider `CC1(C)O[C@@H]2C[C@H]3[C@@H]4C[C@H](F)C5=CC(=O)C=C[C@]5(C)[C@H]4[C@@H](O)C[C@]3(C)[C@]2(C(=O)CO)O1`, for which the Potency entry in [1], in [3], in test [9], in test [5], in [6] and in [7] was “inactive” each time. In addition, the molecule was called inactive in test [2].
As for `CC(=O)Oc1ccc([N+](=O)[O-])cc1CCl`, the Potency entry in test [1], in [3], in [4], in test [9] and in test [6] was “inactive” in each case. The call in [2] was inactive. Further, the Potency is 61.1 µM (active) in test [5] and 27.3 µM (active) in test [7].
On to `Nc1nc2ccc([N+](=O)[O-])cc2s1`, for which the Potency in test [1] is 48.6 µM (active). Further, the molecule was classed as inactive in test [2]. Further, the Potency entry in test [6] is “inactive”.
In the case of `CC1=C(Br)C(=O)C(Br)=C/C1=C(/c1ccccc1S(=O)(=O)O)c1cc(Br)c(O)c(Br)c1C`, the Potency in [1] was 18.6 µM (active); in [5], 37 µM (active); in [6], 18.6 µM (active); in test [7] it was 23.4 µM (active). In test [2], the result was inactive.
For the molecule `CCCCCCCCCCCCCCN(CCO)CCO`, the Potency is 17.2 µM (active) in test [1], 54.9 µM (active) in test [3], 27.3 µM (active) in test [6] and 43.3 µM (active) in [7]. In [2], the call was inactive. In test [5], the Potency result is “inactive”.
As for `c1cc(N(CC2CO2)CC2CO2)ccc1Cc1ccc(N(CC2CO2)CC2CO2)cc1` (centres undefined), the values for the Potency in test [1], in [6] and in test [7] were 8.63 µM (active), 30.6 µM (active) and 27.3 µM (active), respectively. Besides, the call in test [2] was inactive. In [3], the Potency result was “inactive”.
With `CCOC(=O)OC(C)OC(=O)[C@@H]1N2C(=O)[C@@H](NC(=O)[C@H](N)c3ccccc3)[C@H]2SC1(C)C` (some centres undefined), the Potency entry in test [1], in test [3], in [5], in test [6] and in [7] was “inactive” in each case. For the same molecule, in test [2], the call was inactive.
On to `CC/C=C1/OC(=O)c2ccccc21`, for which the Potency result in test [1], in test [3], in [5], in [6] and in [7] was “inactive” in each case. The result in test [2] was inactive.
Turning to `CCCCCCCC/C=C\CCCCCCCCO`, the Potency result in test [1], in test [5], in [6] and in [7] was “inactive” each time. In addition, the call in test [2] was inactive.
For the molecule `c1csc(SSc2cccs2)c1`, the Potency result in [1], in [3], in test [5], in test [6] and in [7] was “inactive” each time. For the same molecule, the molecule was classed as inactive in test [2].

The record behind these values is PubChem BioAssay (Tox21).
